High-throughput results (PubChem)
This is a sample that favours compounds with a hit; in the whole collection about 19% have one here.
MCF10A rereplic: inducers of DNA re-replication in MCF 10A breast cells; MCF 10A DNA re-replication, Hoechst nuclear intensity, 48 h; Potency, µM (highest dose often 46.1 µM), for the others: top-dose activity, positive = re-replication, usual class: activators; hit rate 2.9% among 350,000; AID 624296; note: potency is the fitted concentration of half-maximal effect; % of control where 0% means no effect; nearly all actives have a fitted effect of over 50% in size
Chronic BCR inh: blocks chronic active B-cell receptor signaling | ABC-DLBCL IkBa-CBG/CBR reporter, luminescence ratio, 4 h | Potency, µM (titrated, usually from 46.1 µM), for inactives: top-dose activity change, negative = inhibition, hits mostly inhibitors | hit rate 0.05% among 340,000 | AID 493014; active = well fitted inhibition curve with a large enough effect in the signal ratio, with a control signal flat, not every such curve was filed as active; inconclusive = small, poorly fitted or top-dose-only effect, or effect the other way, or a change in a side signal; the % refers to the signal ratio;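 note: potency is the fitted concentration of half-maximal effect; plate controls were basal doxycycline-induced cells for no effect and cells given 10 µM MG132 for full effect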
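Concentration-response series (up to 46 uM) were applied to TMD8 dual-reporter cells for 4 h at 37C with doxycycline. Green/red ratio, after filter-overlap correction, defined %Activity; red signal alone was normalised to basal cells and zero luminescence.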
TDP1 cell CPT: growth inhibition of DT40 Tdp1-/-;hTDP1 cells with camptothecin (screen for TDP1 inhibitors) | Potency, µM (titrated, usually from 46.2 µM), without a hit: top-dose activity change, negative = growth inhibition, hits mostly inhibitors | hit rate 12% among 420,000 | chicken DT40 Tdp1-/-;hTDP1 cells + 20 nM CPT, ATP luminescence, 48 h; note: potency is the fitted concentration of half-maximal effect; % is set by controls: 0 for no effect and ±100 for the full control effect; nearly all actives have a fitted effect of over 55% in size
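Chicken DT40 Tdp1-/- cells stably complemented with human TDP1 were seeded at 400 cells/well in medium containing 20 nM camptothecin, exposed to pin-transferred compounds, and grown at 37 °C for at least 48 hr. Viability was read as ATP luminescence.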
TDP1 cell noCPT: qHTS for Inhibitors of human tyrosyl-DNA phosphodiesterase 1 (TDP1): qHTS in cells in absence of CPT; DT40 Tdp1-/- hTDP1 cells, no CPT, ATP luminescence, 48 h; Potency, µM (top dose mostly 46.2 µM), for inactives: top-dose activity change, negative = growth inhibition, usual class: inhibitors; hit rate 15% among 420,000; note: potency is the fitted concentration of half-maximal effect; % is set by controls: 0 for no effect and ±100 for the full control effect; nearly all actives have a fitted effect of over 55% in size
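DT40 Tdp1-/-;hTDP1 cells, no CPT (DMSO vehicle only), 400 cells/well; compounds pin-transferred; ≥48 hr, 37 °C; CellTiter-Glo 30 min RT dark, luminescence read.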
SW480 rereplic: induces DNA re-replication in SW480 colon adenocarcinoma cells. SW480 DNA re-replication, Hoechst DNA content imaging, 48 h. Potency, µM (highest dose often 46.1 µM), for the others: at the highest dose re-replication activation, most hits filed as activators. hit rate 1.8% among 340,000. AID 624297; note: potency is the fitted concentration of half-maximal effect; % of control where 0% means no effect; nearly all actives have a fitted effect of over 55% in size
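Readout is total intensity of Hoechst-stained nuclei, excited at 405 nm and collected at 500-530 nm. Compound treatment lasted 48 hr at 37 C in 5% CO2 before staining.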
IL-1B inflam inh: blocks inflammasome-driven IL-1 beta release; THP-1 LPS/ATP IL-1B secretion, AlphaLISA, 16 h; hits give low values; activity change, % at 57.5 µM; hit rate 4.7% among 360,000; in the data active = activity change below about -50%; inconclusive = mostly about -30% to -49%; note: % is set by controls: 0 for no effect and ±100 for the full control effect
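Secreted IL-1B measured by AlphaLISA bead assay after 16 h compound exposure of THP-1 cells; compounds (final up to 57.5 uM) added 1 h before LPS (250 ng/mL) and ATP (1.25 mM) stimulation; lower signal means less secretion.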
Active calls of the source: *; ? = inconclusive; · = no result shown; [ ] = another dose, or the depositor's remark. Unless noted, calls come from the whole dose curve; as a rule, active = well fitted curve in the direction sought with a large enough effect; inconclusive = small, poorly fitted or top-dose-only effect, or another doubt; inactive = no such curve, though single readings can be large; an effect the other way counts as inactive or inconclusive.

SMILES	MCF10A rereplic	Chronic BCR inh	TDP1 cell CPT	TDP1 cell noCPT	SW480 rereplic	IL-1B inflam inh
c1cncc(CN2CCN(c3cc(-c4cnc5ccccc5c4)nc4ccnn34)CC2)c1	·	·	?	-28.8%	·	-6.5
CCOC(=O)c1sc(=S)n(C)c1NC(=O)c1cccc(Br)c1	?	?	20.6µM*	20.6µM*	-2.6%	-12.5
Cc1cccc(-c2cc(C(=O)NCc3ccccn3)c3ccccc3n2)c1	26.4%	3.3%	16.4µM*	13µM*	-0.9%	-22.6
O=C(NCCCN1CCc2ccccc2C1)Nc1ccc(Br)cc1	11.2%	?	?	?	2.6%	-17.5
CCOC(=O)[C@]12CCCC=C1N(CCC1=CCCCC1)C(=O)[C@H](CC(=O)N1CCC(c3ccccc3)CC1)C2	·	·	?	14.6µM*	·	-8.4
COc1ccc(CCNC(=O)c2cc(Nc3ccccc3)nc3ccccc23)cc1OC	·	?	9.2µM*	8.2µM*	·	·
Cc1ccc(-n2nc(C)c3c(C(=O)Nc4ccc(C)cc4Cl)cc(C)nc32)cc1	·	·	-23.6%	?	·	·
O=C1NC(=S)S/C1=C/c1ccc(N2CCOCC2)o1	?	?	?	?	?	12.2
COc1ccc(-c2cc(NC=O)c3ncc(-c4cccc(OC)c4)n3c2)cc1	·	·	5.8µM*	5.17µM*	·	89.2
O=C(CSc1nnc(CNC(=O)c2ccco2)o1)c1ccc(Cl)cc1	-34.4%	-1.8%	-20.8%	?	?	-106.3*
O=C(Nc1ccccc1)Nc1cccc2cccnc12	15.4%	?	1.7%	-18.3%	?	-14.9
COc1cc(C=O)c(Br)cc1OC1CCCC1	-3.0%	6.7%	1.0%	?	-4.9%[9.22 µM]	0.0
O=C(NC1CCCCCCC1)C1c2ccccc2C(=O)N1Cc1cccs1 (configuration not stated)	-2.2%	-1.7%	13µM*	?	21.7%	-5.0
CC1(C)Cc2ccccc2-c2nc3ccccc3c(=O)n21	?	6.0%	?	11.6µM*	1.9%	2.0
O=C(CCC(=O)OCC(=O)c1cccc([N+](=O)[O-])c1)NC1CCCCC1	3.0%	-1.0%	?	-4.5%	2.59µM*	-10.3
CN1c2cc(Cl)ccc2-c2nc(SCC(=O)Nc3ccc(F)cc3F)ncc2S1(=O)=O	·	·	23.1µM*	16.4µM*	·	·
C[C@H](NC(=O)c1nc[nH]c1C(=O)NCc1ccccc1)c1ccccc1	17.0%	?	?	?	-1.2%	11.2
Cc1[nH]c(-c2ccc(F)cc2)cc1C(=O)N1CCN(c2ccccc2)CC1	?	?	?	?	-3.2%	-55.7*
O=C(c1cnccn1)N1CCC[C@@]2(CCN(c3ccccn3)C2)C1	·	·	12.5%	-17.8%	·	·
C[C@@H](NC(=O)c1nc[nH]c1C(=O)NCC(=O)OC(C)(C)C)c1ccccc1	-0.8%	11.3%	-20.9%	-27.3%	-6.4%	-0.9
CCOc1ccc(S(=O)(=O)N2CCC(C(=O)NCCN3CCOCC3)CC2)cc1C	3.9%	?	8.6%	-11.4%	-31.2%	-12.5
COc1ccccc1/C=N/NC(=O)c1[nH]c(C)c(C(=O)N/N=C/c2ccccc2OC)c1C	-2.5%	-17.3%	11.8%	-0.8%	0.2%	-14.4
CC1(C(=O)Nc2ccc(F)cc2F)CCN1C(=O)CCC1CCCC1 (configuration not stated)	·	·	?	23.1µM*	·	0.0
OC(CN1CCCCC1)Cn1c2ccccc2c2ccccc21 (configuration not stated)	-0.2%	?	-13.1%	-13.9%	-25.0%	?
CSc1ccccc1OCc1cc(C(=O)NCc2cccc(C)n2)no1	-1.3%	-7.2%	-1.1%	-7.4%	-1.9%	-5.4
SMILES	MCF10A rereplic	Chronic BCR inh	TDP1 cell CPT	TDP1 cell noCPT	SW480 rereplic	IL-1B inflam inh
COc1ccc(NS(=O)(=O)c2cc(NC(=O)C3=NN(c4ccccc4)C(=O)CC3)ccc2C)cc1	2.1%	·	?	-27.0%	-0.6%	8.3
COc1ccc(C(=O)OCC(=O)N2CCN(S(=O)(=O)c3ccc(C)cc3)CC2)cc1[N+](=O)[O-]	1.9%	·	-7.6%	?	-3.6%	0.0
CCOC(=O)c1c(NC(=O)CSc2nnc(-c3cccc(C)c3)n2CC)sc(C(C)=O)c1C	?	12.8%	23.1µM*	23.1µM*	8.5%	?
Cc1ccc2c(=O)c(C(=O)c3ccccc3)cn(CC(=O)Nc3ccccc3C)c2n1	·	·	-12.6%	-0.3%	·	·
COc1ccc(-c2noc(N3CCC(C(=O)N4CCN(c5ccccc5OC)CC4)CC3)n2)cc1	·	·	10.3µM*	8.2µM*	·	·
CCOC(=O)c1c(C)[nH]c(/C(C)=N/O)c1C	?	0.5%	-21.2%	-16.1%	9.2%	-4.7
Cc1ccc(-c2cnc(C(O)c3cccc(Cl)c3)[nH]2)cc1 (configuration not stated)	·	·	-76.8%	?	·	-0.3
COc1cccc(/C=C/C(=O)OCC(=O)NC2CCCCCC2)c1	·	·	-15.8%	-0.8%	·	0.7
O=C(NCc1ccco1)C1CCN(c2ccc(S(=O)(=O)N3CCOCC3)cc2[N+](=O)[O-])CC1	3.0%	-5.6%	?	23.1µM*	15.7%	-8.7
Cc1ccc(-c2nnc3sc(C4COc5ccccc5O4)nn23)cc1 (configuration not stated)	4.5%	13.3%	?	23.1µM*	-10.4%	-19.1
Cc1cccc(OC(C)C(=O)Nc2ccc3c(c2)OCCO3)c1 (configuration not stated)	-1.9%	·	25.8%	-2.3%	-5.6%	-4.4
CC1CCN(C(=O)C2CCN(S(=O)(=O)c3cccc4nsnc34)CC2)CC1	-4.5%	9.3%	-12.6%	-20.3%	3.1%	-8.6
CCC(C)Nc1nc2c(c(=O)[nH]c(=O)n2C)n1CCOc1ccccc1 (configuration not stated)	-11.5%	-11.5%	20.6µM*	?	-10.1%	0.0
COc1ccc(-c2cnc3c(NC=O)cc(-c4cc(OC)c(OC)c(OC)c4)cn23)cc1OC	·	·	6.51µM*	5.17µM*	·	-27.9
COc1ccc(-c2csc(NC(=O)CCNC(=O)c3ccco3)n2)cc1	·	·	-10.7%	-13.8%	·	14.2
N#Cc1cccc(NC(=O)CN2CCN(Cc3ccccc3)CC2)c1	-2.8%	0.3%	-1.1%	-18.4%	-0.3%	-6.9
O=c1[nH]nc(Sc2ccccc2)c(=S)[nH]1	·	·	-15.9%	-27.5%	·	-4.8
C/C(=N/NC(N)=S)c1ccc(Br)s1	-0.2%	20µM*	8.2µM*	4.61µM*	?	-6.4
CCn1c(=O)[nH]c2ccccc21	·	·	0.0%	-7.8%	·	·
Cc1ccccc1NC(=O)c1sc2nc(-c3ccncc3)ccc2c1N	·	·	-88.4%	16.4µM*	·	·
CCOC(=O)C1(C)CCCN(C(=O)c2ccc(OC)c(OC)c2)C1 (configuration not stated)	·	·	-12.1%	-15.2%	·	-11.0
